Laboratory results from PubChem BioAssay (Tox21).
Results filed as inconclusive are left out. Unmarked numbers belong to inactive results. The source made the active and inactive calls. Calls come from the whole dose curve.

Each compound was assayed against Estrogen receptor (Homo sapiens) (UniProt P03372) (assay: qHTS assay to identify small molecule agonists of the estrogen receptor alpha (ER-alpha) signaling pathway (AID 743075;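 note: HEK293 GripTite cells with ER-alpha and UAS-driven beta-lactamase reporter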)). Settings: HEK293 ER-alpha-UAS-bla, beta-lactamase FRET ratio, 18 h; series mostly up to 70.1 µM; activation: at the top concentration.
% is set by controls: 0 for no effect and ±100 for the full control effect.

Chain of Estrogen receptor (Homo sapiens) (P03372 whole entry, looked up): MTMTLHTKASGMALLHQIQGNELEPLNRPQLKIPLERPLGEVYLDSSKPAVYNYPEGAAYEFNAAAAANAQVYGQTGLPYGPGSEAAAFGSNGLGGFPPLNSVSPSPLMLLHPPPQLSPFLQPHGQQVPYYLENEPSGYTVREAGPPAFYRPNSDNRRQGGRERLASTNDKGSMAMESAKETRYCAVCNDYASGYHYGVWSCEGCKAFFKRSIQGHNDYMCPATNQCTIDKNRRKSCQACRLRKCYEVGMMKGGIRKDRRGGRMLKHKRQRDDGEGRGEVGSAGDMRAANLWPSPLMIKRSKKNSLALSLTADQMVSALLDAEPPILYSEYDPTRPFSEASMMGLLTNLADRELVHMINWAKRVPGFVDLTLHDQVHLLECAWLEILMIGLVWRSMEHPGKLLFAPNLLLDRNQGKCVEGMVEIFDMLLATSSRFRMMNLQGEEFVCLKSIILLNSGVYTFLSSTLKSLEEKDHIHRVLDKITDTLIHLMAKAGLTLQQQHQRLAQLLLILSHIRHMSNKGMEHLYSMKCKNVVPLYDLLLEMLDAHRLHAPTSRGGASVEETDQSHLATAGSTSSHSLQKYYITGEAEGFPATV

Row | SMILES | activation | Potency
1 | CCCN(CCC)C(=O)Cc1c(-c2ccc(Cl)cc2)nc2ccc(Cl)cn12 | -2.37% | 
2 | C[C@H](N)[C@H](O)c1ccc(O)c(O)c1 | 0.459% | 
3 | O=S(=O)(Cl)Cl | 0.8% | 
4 | CN1C[C@H](C(=O)N[C@]2(C)O[C@@]3(O)[C@@H]4CCCN4C(=O)[C@H](Cc4ccccc4)N3C2=O)C=C2c3cccc4[nH]cc(c34)C[C@H]21 |  | inactive
5 | O=C(O)C(O)C(O)C(=O)O (centres undefined) | -0.828% | 
6 | COC(=O)Cc1ccccc1 | -0.861% | 
7 | C=CCN1C[C@H](C)N([C@H](c2ccc(C(=O)N(CC)CC)cc2)c2cccc(OC)c2)C[C@H]1C | 2.6% | 
8 | O=C(O)c1cc(I)cc(I)c1I | -2.65% [at 79.1 µM] | 
9 | O=C(NC(=O)c1cc(F)c(F)cc1Cl)Nc1cc(F)ccc1N1CCC(C(=O)O)CC1 | -4.51% | 
10 | NC(=S)c1c(Cl)cccc1Cl | -0.816% | 
11 | O=C1c2ccccc2C(=O)N1SC(Cl)(Cl)Cl | 12.1% | 
12 | O=C1NC(=O)C(=O)C(=O)N1 | -0.727% [at 79.1 µM] | 
13 | CCC1(C2=NCCN2)Cc2ccccc2O1 (centres undefined) | 5.54% | 
14 | CC(Oc1cc(Cl)c(Cl)cc1Cl)C(=O)O (centres undefined) | -5.24% | 
15 | CNC(=O)Oc1cccc(N=CN(C)C)c1 | -3.15% | 
16 | NCCc1cc(O)c(O)cc1O | 4.68% | 
17 | CN(C)C(=O)Nc1cccc(OC(=O)NC(C)(C)C)c1 | 21.3% | 
18 | CN1C(=O)CN=C(c2ccccc2)c2cc([N+](=O)[O-])ccc21 | -1.92% | 
19 | O=C(O)C(F)(F)C(F)(F)C(F)(F)C(F)(F)C(F)(F)C(F)(F)C(F)(F)C(F)(F)F | 5.49% | 
